RGS4 inh: human RGS4 inhibition. Transcreener GDP fluorescence polarization, RGS4-accelerated GTP hydrolysis. Potency, µM (titrated, usually from 114 µM), for the others: at the top dose activity change, negative = inhibition, hits mostly inhibitors. 390,000 tested, 0.039% active. AID 504845. P49798; further: nearly all actives have a fitted effect of over 75% in size
Target sequence (P49798 whole entry, looked up): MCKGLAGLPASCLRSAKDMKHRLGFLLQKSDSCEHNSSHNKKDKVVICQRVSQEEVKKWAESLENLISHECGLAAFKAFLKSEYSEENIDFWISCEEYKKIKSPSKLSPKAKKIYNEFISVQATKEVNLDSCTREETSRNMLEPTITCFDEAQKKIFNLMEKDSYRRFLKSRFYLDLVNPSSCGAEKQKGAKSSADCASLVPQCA
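MLSMR compounds (23 nl, pin-transferred) preincubated 10 min at room temperature with a 500nM (2x) first reagent, then RGS4 at 900nM (2x) plus Transcreener GDP mix added; fluorescence polarization (620/688 nm) read before and after 90 min at 30 °C.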
Eya2 phos inh: blocks the phosphatase activity of human Eya2. O00167. recombinant Eya2, OMFP fluorescence dephosphorylation (OMFP is methylfluorescein phosphate). Potency, µM (top dose mostly 76.9 µM), for the others: at the highest dose activity, negative = inhibition, usual class: inhibitors. 330,000 tested, 0.006% active. AID 488837
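Eya2 protein (added as 0.2 uM solution) was preincubated with compound for 10 min at ambient temperature in 50 mM HEPES pH 7.5, 50 mM NaCl, 5 uM MgCl2, 0.05% BSA, 1 mM DTT. OMFP (added at 50 uM) then reacted 10 min; fluorescence read at 485/525 nm.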
rTrxR1 inhibitor: inhibitors of rat thioredoxin reductase 1; O89049; recombinant rTrxR1, NADPH fluorescence consumption, selenite substrate; Potency, µM (doses to about 114 µM), for inactives: at the highest dose activity change, negative = inhibition, hits mostly inhibitors; 390,000 tested, 1% active; further: nearly all actives have a fitted effect of over 65% in size
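Rat TrxR1 (90 nM in the dispensed reagent) was pre-reduced with 400 uM NADPH for 5 min at room temperature, then incubated with compound for 15 min. After 400 uM selenite was added, NADPH fluorescence (Ex 340/Em 450 nm) was followed for 8 min.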
USP2a block: blocks human ubiquitin-specific protease USP2a. Potency, µM (doses to about 38.3 µM), for the others: at the highest dose activity change, negative = inhibition, actives largely listed as inhibitors. USP2 core, Ub-CHOP2 coupled fluorogenic reporter, 485/531. AID 463254. O75604. 330,000 tested, 0.01% active;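 further: plate controls were DMSO wells for no effect and full inhibition by NEM control for full effect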
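Deubiquitinase activity read as fluorescence (485/531 nm) after Ub-CHOP2 cleavage activates the enterokinase reporter on its substrate; USP2 core 10nM, Ub-CHOP2 and substrate 25nM each, 30min compound preincubation then 60min RT; data normalized to NEM, curves fitted.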
GALK inh: blocks human galactokinase activity | Potency, µM (highest dose often 57.5 µM), without a hit: top-dose activity change, negative = inhibition, most hits filed as inhibitors | 270,000 tested, 0.007% active | Purified GALK, Kinase-Glo residual ATP luminescence | P51570 | AID 1868
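Compounds were pin-transferred into ATP buffer (35 uM final), then GALK plus galactose (5 nM, 100 uM final) was added. After 1 h at room temperature, Kinase-Glo Plus was added and luminescence read after 10 min.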
TrxR1 substrate: rat thioredoxin reductase 1 substrate activity | 390,000 tested, 0.01% active | Potency, µM (doses to about 114 µM), for the others: at the highest dose activity change, negative = substrate turnover | purified TrxR1 substrate turnover, NADPH consumption readout | O89049; further: nearly all actives have a fitted effect of over 50% in size
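Rat TrxR1, dispensed at 90 nM, was prereduced with 400 uM NADPH (final) for 5 min at ~22 deg C, then incubated with compound 15 min before 400 uM selenite. A first-read NADPH fluorescence drop versus no-compound background flagged substrates.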
* marks the source's active call; other numbers are inactive results; i = inactive; ? = inconclusive; nt = no result shown; [ ] = dose if it differs, or a comment. Shown are actives, neighbours in structure and some others; about 1% of the full set was active somewhere. The call rests on the fitted dose curve; in most records, active means well fitted curve in the direction sought with a large enough effect; inconclusive means small, poorly fitted or top-dose-only effect, or another doubt; inactive means no such curve, though single readings can be large; an effect the other way counts as inactive or inconclusive. Unless noted, on the % scale 0 is the no-effect control and ±100 the full control effect; potency means the concentration at half of the fitted maximal effect.

SMILES	RGS4 inh	Eya2 phos inh	rTrxR1 inhibitor	USP2a block	GALK inh	TrxR1 substrate
O=C1C=CC(=O)N1c1ccccc1N1C(=O)C=CC1=O	-137%	nt	0.32µM*	nt	nt	4%
O=C(Cn1ncc(Cl)c(Cl)c1=O)NCC1CCCCC1	-36%	-2%	35µM*	-1%	0%	-2%
Cc1cc2ccccc2n1CCNC(=O)c1ccc(Br)o1	-25%	-4%	10µM*	1%	10%	13%[57.1 µM]
O=c1[nH]n(-c2ccc(Cl)cc2)c(=O)c(Cl)c1Cl	3%	-9%	22µM*	-4%	3%	10%[57.1 µM]
O=C1/C(=C\c2ccccc2)CN(C(=O)CCN2CCCCC2)C/C1=C/c1ccccc1	-37%	nt	5µM*	nt	nt	-9%
O=C(O)C(C(=O)/C=C/c1ccco1)=C1SCCS1	-30%	7%	25µM*	0%	-1%	-11%
C=CC1=CCN(S(=O)C(C)(C)C)[C@@H]1CCO (stereo partly drawn)	-12%	nt	50µM*	nt	nt	10%
Brc1cccc[n+]1Cc1ccccc1C[n+]1ccccc1Br	nt	nt	-26%	nt	nt	0%
O=C(/C=C/c1ccccc1Cl)Nc1nc(-c2cccs2)ns1	-27%	nt	11%	nt	nt	12%
CN1C(=O)c2ccccc2Sc2ccc(NC(=O)N3CCN(c4ccc(F)cc4)CC3)cc21	20%	nt	1%	nt	nt	6%
NNC(=O)c1ccc(C(=O)N(c2ccccc2)c2ccccc2)cc1	nt	nt	-6%	nt	nt	-4%
Cc1ccc2c(c1C)-c1c(ccc(C)c1C)C(=O)C2=O	?	nt	?	nt	nt	45µM*
Cc1ccc2cc(CN(C(=O)c3ccco3)c3ccccc3)c(=O)[nH]c2c1	-19%	-31%	?	1%	-3%	6%
O=C(c1ccccc1)N1CCc2cc(CNS(=O)(=O)c3ccccc3Cl)ccc21	23%	nt	20%[57.1 µM]	nt	nt	6%[57.1 µM]
CCC(C)S(=O)(=O)c1oc(-c2cccs2)nc1S(=O)(=O)c1ccccc1 (stereo not drawn)	-20%	nt	0.71µM*	nt	nt	16%
CCOc1ccccc1N1C(=O)CC(Nc2ccc(N3CCOCC3)cc2)C1=O (stereo not drawn)	-35%	1%	7.1µM*	?	-1%	6%[57.1 µM]
COc1ccccc1CN(C)CC(=O)c1c(C)[nH]c2ccccc12	nt	nt	?	nt	nt	-4%
O=C(CSc1nnc(CNc2cccc(C(F)(F)F)c2)n1Cc1ccco1)NCc1ccco1	-6%[11.4 µM]	-1%	16µM*	0%	0%	11%[57.1 µM]
O=C1CCCC2=C1C(c1ccc(Cl)cc1)N=C(Nc1nc3ccccc3o1)N2 (stereo not drawn)	14%	nt	16%	nt	nt	32%
Cc1ccc(S(=O)(=O)N(C)CCCN(C)c2nc(-c3cccs3)nc3ccccc23)cc1	20%	nt	5%	nt	nt	-6%
CNC(=O)[C@]1(C(F)(F)F)C[C@H](CCC2CCCCC2)CCCO1	-17%	nt	-12%	nt	nt	-14%
c1ccc2c(c1)CCCN2	nt	nt	12%	nt	nt	7%
Nc1sc2c(c1C(=O)NC1CCS(=O)(=O)C1)CCC2 (stereo not drawn)	-41%[11.4 µM]	12%	25µM*	2%	-3%	9%[57.1 µM]
O=C(NCc1cccnc1)[C@@H]1CC=C[C@@H]2CCN(C3CCCCC3)C(=O)[C@@H]21	nt	nt	11%	nt	nt	5%
Cc1ccc(C(=O)/C=C\C(=O)c2ccc(C)cc2)cc1	?	-3%	5µM*	2%	2%	7%
CSc1cccc(NS(=O)(=O)c2cn(C)c(C)n2)c1	15%	nt	15%[57.1 µM]	nt	nt	-1%[57.1 µM]
O=C(CSc1ccc(-c2ccco2)nn1)Nc1ccccc1F	?	-14%	20µM*	-2%	-3%	8%
COc1ccc(C(C)=O)cc1COC(=O)Cc1cc(OC)c(OC)c(OC)c1	-10%	9%	40µM*	2%	1%	4%
